Consider 61 molecules from paper PMC4336329 (PLoS ONE, 2015).

SMILES strings stand for the structures. Hit rate of the full screen: of about 310,000 compounds, about 14,000 (4.5%) showed an effect of 50% or more. The effect is printed as a negative number. This is one part of a sample in which strong results are shown more often than they occur.
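Also: peak tail current of the secondary pulse compared with the same well before compound.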

In the test the target is human ether-à-go-go-related gene (hERG) potassium channel (human, UniProt Q12809). The test can be described thus: primary screen, population patch clamp on CHO cells stably expressing hERG; higher = less effect of the substance.
Sequence of human ether-à-go-go-related gene (hERG) potassium channel (Q12809 whole entry, looked up): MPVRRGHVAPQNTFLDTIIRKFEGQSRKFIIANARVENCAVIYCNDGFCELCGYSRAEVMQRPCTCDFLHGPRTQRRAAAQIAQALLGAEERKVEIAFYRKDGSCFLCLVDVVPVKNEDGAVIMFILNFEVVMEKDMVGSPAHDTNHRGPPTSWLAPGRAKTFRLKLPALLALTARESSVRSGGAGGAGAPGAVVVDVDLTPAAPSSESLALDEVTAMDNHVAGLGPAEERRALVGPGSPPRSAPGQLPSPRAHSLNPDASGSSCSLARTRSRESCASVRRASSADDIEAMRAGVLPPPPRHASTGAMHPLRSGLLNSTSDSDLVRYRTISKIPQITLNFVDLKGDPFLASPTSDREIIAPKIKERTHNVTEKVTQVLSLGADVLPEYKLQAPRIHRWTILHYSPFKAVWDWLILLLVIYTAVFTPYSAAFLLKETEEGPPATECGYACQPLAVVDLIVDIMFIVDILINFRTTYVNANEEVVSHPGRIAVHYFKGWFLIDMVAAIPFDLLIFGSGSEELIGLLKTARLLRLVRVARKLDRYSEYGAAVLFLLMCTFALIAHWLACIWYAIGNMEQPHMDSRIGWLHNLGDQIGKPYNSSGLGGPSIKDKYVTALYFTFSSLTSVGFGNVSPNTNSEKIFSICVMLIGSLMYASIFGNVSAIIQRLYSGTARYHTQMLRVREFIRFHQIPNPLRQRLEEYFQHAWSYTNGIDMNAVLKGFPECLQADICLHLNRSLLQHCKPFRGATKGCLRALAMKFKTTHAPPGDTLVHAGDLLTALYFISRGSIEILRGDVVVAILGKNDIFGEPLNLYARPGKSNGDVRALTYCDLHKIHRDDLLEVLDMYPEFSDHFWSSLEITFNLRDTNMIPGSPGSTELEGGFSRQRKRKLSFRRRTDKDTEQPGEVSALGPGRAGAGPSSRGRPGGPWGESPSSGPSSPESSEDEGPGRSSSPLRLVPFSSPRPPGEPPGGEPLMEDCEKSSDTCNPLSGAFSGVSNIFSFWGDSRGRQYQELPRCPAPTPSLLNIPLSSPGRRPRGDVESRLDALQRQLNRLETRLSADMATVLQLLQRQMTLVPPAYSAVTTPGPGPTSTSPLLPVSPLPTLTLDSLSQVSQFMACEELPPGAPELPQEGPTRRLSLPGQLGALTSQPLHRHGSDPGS
In the case of `Cc1ccc(S(=O)(=O)N2CCCCC2)cc1C(=O)NCCCN1CCOCC1`, the “hERG current change (%, negative = inhibition) at 10uM” value was 16.7%.

Regarding `COc1ccc([C@H]2CC(=O)C=C(c3cccc(OC)c3)C2)cc1`, the “hERG current change (%, negative = inhibition) at 10uM” value is given as -82.1%.

Take `Cn1c(SCC(=O)Nc2ccc(Cl)cn2)nnc1C1CC1`: the “hERG current change (%, negative = inhibition) at 10uM” value is given as -3.25%.

In the case of `O=C(CSc1ccccc1)OCC(=O)N1CCN(C(=O)c2ccco2)CC1`, the “hERG current change (%, negative = inhibition) at 10uM” value was -27%.

`Cc1ccc(CC(=O)NCCC(=O)O)cc1`: the “hERG current change (%, negative = inhibition) at 10uM” value is 16.9%.

As for `CC(C)(C)NC(=O)CN(Cc1cccs1)C(=O)C1COc2ccccc2O1` (stereo not shown), the “hERG current change (%, negative = inhibition) at 10uM” value is -14.7%.

Turning to `O=C(NCc1ccco1)C12CN(Cc3ccccc3)CC1C(c1ccc([N+](=O)[O-])cc1)=NO2` (stereo not shown), the “hERG current change (%, negative = inhibition) at 10uM” value is given as -70.8%.

With `CC(=O)NCCn1c(SCc2ccc(C)cc2)nc2ccccc2c1=O`, the “hERG current change (%, negative = inhibition) at 10uM” value worked out at -31.2%.

In the case of `COc1cc2c3c(c1)/C(=C1/SC(=S)NC1=O)C(=O)N3C(C)(C)C=C2C`, the “hERG current change (%, negative = inhibition) at 10uM” value was 2.71%.

As for `COc1ccc(NC(=O)c2sc(NC(=O)COc3ccccc3)nc2C)cc1`, the “hERG current change (%, negative = inhibition) at 10uM” value is reported as 1.76%.

Regarding `CCN(CC)CCOCCOC(=O)C(CC)(CC)c1ccccc1`, the “hERG current change (%, negative = inhibition) at 10uM” value is -9.35%.

For `COCCN(C/C=C/c1ccccc1)C/C=C/c1ccccc1`, the “hERG current change (%, negative = inhibition) at 10uM” value is recorded as -69.4%.

On to `CCS(=O)(=O)N1CCN(S(=O)(=O)c2ccc3c(c2)OCCO3)CC1`, for which the “hERG current change (%, negative = inhibition) at 10uM” value came out at 17.5%.

As to `CN1CCc2c(sc(NC(=O)c3ccc(S(=O)(=O)N4CCCCCC4)cc3)c2C(N)=O)C1`, the “hERG current change (%, negative = inhibition) at 10uM” value is 5.51%.

As to `CCN(Cc1ccccc1)C(=O)c1cccc(S(=O)(=O)N2CCN(c3ccccc3)CC2)c1`, the “hERG current change (%, negative = inhibition) at 10uM” value was -15.8%.

On to `COC(=O)CCC(=O)OC1(C)C(=O)C=C2C=C(C3CC3)N(CCCCO)C=C2C1=O` (stereo not shown), for which the “hERG current change (%, negative = inhibition) at 10uM” value is 4.26%.

As for `CS(=O)(=O)N1CCC(Oc2cccc(C(=O)NCCCC3CCCC3)c2)CC1`, the “hERG current change (%, negative = inhibition) at 10uM” value is given as -30.3%.

For `CN(Cc1ccccc1)C1CCN(Cc2ccccc2[N+](=O)[O-])CC1.O=C(O)C(=O)O`, the “hERG current change (%, negative = inhibition) at 10uM” value was -59.6%.

For `CC(=O)Nc1ccc(S(=O)(=O)N2CCC(C(=O)NC3CCCC3)CC2)cc1`, the “hERG current change (%, negative = inhibition) at 10uM” value amounted to -0.813%.

Regarding `O=C(Nc1cccc(-c2cscn2)c1)C1CCN(Cc2ccsc2)CC1`, the “hERG current change (%, negative = inhibition) at 10uM” value is -65%.

For the molecule `CCOc1cccc(OCCn2cnc3ccccc3c2=O)c1`, the “hERG current change (%, negative = inhibition) at 10uM” value is 5.84%.

`CN(C)c1cc[n+](CC(=O)Nc2cc(C(F)(F)F)ccc2Cl)cc1.[Cl-]`: the “hERG current change (%, negative = inhibition) at 10uM” value was 7.63%.

Consider `O=C(OCC(=O)N1CCCc2ccccc21)c1cc(Br)ccc1O`, for which the “hERG current change (%, negative = inhibition) at 10uM” value is 12.4%.

With `O=C(NCC1CCCO1)c1cnn2c(C(F)F)cc(C3CC3)nc12` (stereo not shown), the “hERG current change (%, negative = inhibition) at 10uM” value worked out at -2.7%.

Consider `Cc1cccc(NC(=O)CCN2CC(C)CC(C)C2)c1.Cl` (stereo not shown), for which the “hERG current change (%, negative = inhibition) at 10uM” value is recorded as -49.2%.

For `Cc1ccc(NC(=O)c2cccc(S(=O)(=O)N(C)C3CCCCC3)c2)nc1`, the “hERG current change (%, negative = inhibition) at 10uM” value worked out at -34.7%.

Turning to `NC(N)=NS(=O)(=O)c1ccc(NC(=S)NC(=O)c2ccncc2)cc1`, the “hERG current change (%, negative = inhibition) at 10uM” value is given as 2.9%.

As to `CCN1CCN(CCCNC(=O)c2ccc3c(c2)N(Cc2ccccc2)CCS3)CC1`, the “hERG current change (%, negative = inhibition) at 10uM” value came to -39.3%.

With `COCCN1Cc2cccc(C(=O)Nc3ccc(S(=O)(=O)N4CCOCC4)cc3)c2C1=O`, the “hERG current change (%, negative = inhibition) at 10uM” value was 27.3%.

With `Cc1ccc(NC(=O)CCN2CCCCC2)cc1.Cl`, the “hERG current change (%, negative = inhibition) at 10uM” value is given as -0.243%.

Consider `COc1ccc(C(=O)NCc2cccnc2)cc1`, for which the “hERG current change (%, negative = inhibition) at 10uM” value was -1.7%.

As to `CCCCCCCNC(=O)COc1ccc2c(c1)C(=O)CC(C)(C)O2`, the “hERG current change (%, negative = inhibition) at 10uM” value is -14.4%.

For `COc1ccc(CCNC(=O)CSCC(=O)Nc2ccccc2)cc1OC`, the “hERG current change (%, negative = inhibition) at 10uM” value was found to be 17.8%.

Regarding `C=CCn1c(SCC(=O)N2CCN(CCO)CC2)nc2sc3c(c2c1=O)CCC3`, the “hERG current change (%, negative = inhibition) at 10uM” value worked out at -20.9%.

Regarding `O=C1CN(C(=O)CSc2nc(-c3ccc(Cl)cc3)cs2)c2ccccc2N1`, the “hERG current change (%, negative = inhibition) at 10uM” value is recorded as 13.9%.

Take `Cc1ccc2c(c1)c1c(n2CCc2ccc(C)nc2)CCN(C)C1`: the “hERG current change (%, negative = inhibition) at 10uM” value is on record as -15.8%.

With `CCN(c1ccccc1)S(=O)(=O)c1ccc(Oc2ccc(C(C)=O)cc2OC)nc1`, the “hERG current change (%, negative = inhibition) at 10uM” value turned out to be -26.2%.

As for `Cn1c(CNC(=O)c2cccs2)nnc1SCC(=O)Nc1ccc(Cl)cc1`, the “hERG current change (%, negative = inhibition) at 10uM” value was determined as -35.4%.

As to `CCN(CCn1cccn1)C(=O)CCc1nnc(-c2ccc3c(c2)OCO3)o1`, the “hERG current change (%, negative = inhibition) at 10uM” value is -5.68%.

In the case of `Cc1cc(OCc2cc(C(=O)N(C)Cc3nonc3C)no2)cc(C)c1Cl`, the “hERG current change (%, negative = inhibition) at 10uM” value is 11.8%.

In the case of `Cc1ccc2[nH]c(=O)c(CN(CCc3ccccc3)Cc3nnnn3CC3CCCO3)cc2c1` (stereo not shown), the “hERG current change (%, negative = inhibition) at 10uM” value is on record as -16%.

As for `CCN1C(=O)c2ccc(C(=O)O)cc2C1=O`, the “hERG current change (%, negative = inhibition) at 10uM” value is on record as 9.2%.

Regarding `CCc1nnc(NC(=O)CSc2nnc(-c3ccoc3C)n2-c2ccccc2)s1`, the “hERG current change (%, negative = inhibition) at 10uM” value was -3.54%.

With `COc1ccc(Cc2noc(CN3CCC(c4ccncc4)CC3)n2)cc1OC`, the “hERG current change (%, negative = inhibition) at 10uM” value is -20%.

For the molecule `CCN1CCc2c(sc(NC(=O)Cc3ccccc3)c2C(=O)OC)C1.Cl`, the “hERG current change (%, negative = inhibition) at 10uM” value is reported as -51.5%.

On to `CCOC(=O)C1(Cc2ccc(Cl)cc2)CCN(C(C)Cc2ccc(O)c(OC)c2)CC1` (stereo not shown), for which the “hERG current change (%, negative = inhibition) at 10uM” value is reported as -70.8%.

On to `O=C(C1COc2ccccc2O1)N1CCCC1` (stereo not shown), for which the “hERG current change (%, negative = inhibition) at 10uM” value was 16.8%.

Consider `COc1ccc(C2c3ccc(O)cc3Oc3ncn(CC(C)C)c(=N)c32)cc1` (stereo not shown), for which the “hERG current change (%, negative = inhibition) at 10uM” value is reported as -69.8%.

Take `O=C(O)CC1OCC=C2CN3CCC45C6=CC(=O)C(=O)C([N+](=O)[O-])=C6NC4C1C2CC35` (stereo not shown): the “hERG current change (%, negative = inhibition) at 10uM” value is on record as 10.1%.

Take `CC(C)C(=O)Nc1ccc2c(c1)nc(CCN1CCCCC1)n2C`: the “hERG current change (%, negative = inhibition) at 10uM” value worked out at -0.778%.

As to `COc1cc2c(cc1OC)C(COc1ccc(F)cc1)N(C(C)=O)CC2` (stereo not shown), the “hERG current change (%, negative = inhibition) at 10uM” value is on record as -11.9%.

With `CCN(Cc1ccc(C#CCCO)cc1)CC1CCCN(CCc2cccc(F)c2)C1` (stereo not shown), the “hERG current change (%, negative = inhibition) at 10uM” value is -65.2%.

`CC1Sc2n(c3ccccc3[n+]2C)N=C1c1ccccc1.[Br-]` (stereo not shown): the “hERG current change (%, negative = inhibition) at 10uM” value is given as -49.6%.

For the molecule `Cc1c(C(=O)N2CCC(N3CCSCC3)CC2)oc2c(F)cccc12`, the “hERG current change (%, negative = inhibition) at 10uM” value stood at -34.9%.

With `CCOC(=O)C1(Cc2cccc(OC)c2)CCN(C(C)CC(C)(C)O)CC1` (stereo not shown), the “hERG current change (%, negative = inhibition) at 10uM” value was -28.5%.

For `CCOC(=O)C1(Cc2ccccc2)CCCN(C(=O)C=C(C)C)C1` (stereo not shown), the “hERG current change (%, negative = inhibition) at 10uM” value is 13.2%.

`CN(C)S(=O)(=O)N1CCC(Oc2cccc(C(=O)NC3CCOC3)c2)CC1` (stereo not shown): the “hERG current change (%, negative = inhibition) at 10uM” value is recorded as 2.63%.

Consider `CCOc1ccc(Nc2nc(NCC3CCCO3)c3ccccc3n2)cc1.Cl` (stereo not shown), for which the “hERG current change (%, negative = inhibition) at 10uM” value is -72.3%.

For the molecule `CC(C)CCN1CCN(Cc2nc3ccccc3s2)CC1CCO` (stereo not shown), the “hERG current change (%, negative = inhibition) at 10uM” value is -41.4%.

Regarding `COc1ccc(CCC(=O)N2CC(C)OC(C)C2)cc1` (stereo not shown), the “hERG current change (%, negative = inhibition) at 10uM” value was 5.02%.

As to `COc1cc(OC)c2c(C)cc(=O)oc2c1`, the “hERG current change (%, negative = inhibition) at 10uM” value is 15.4%.
